In ChEMBL document CHEMBL4513135, “CO-ADD screening of IQOG CSIS (Spain) compounds”:
Entries with a potency or affinity are not part of this list.

Tests used:
[1] = tested on: Staphylococcus aureus; settings: Concentration 32 ug.mL-1; ASSAY_TEST Inhibition of Bacterial Growth; detection method Absorption (OD600); MEDIA CAMHB; plate type 384well; NBS; CORNING #3640; time 18 hr
[2] = tested on: Escherichia coli; settings: Concentration 32 ug.mL-1; ASSAY_TEST Inhibition of Bacterial Growth; detection method Absorption (OD600); MEDIA CAMHB; plate type 384well; NBS; CORNING #3640; time 18 hr

SMILES	Inhibition [1]	Inhibition [2]
C#CCNc1nc(N)c(C#N)c(-c2ccccc2)c1C#N	3.95%	15.49%
C#CCN(C)Cc1cc2cc(OCc3ccc(OC)c4ncccc34)ccc2n1C	3.95%	-18.67%
O=C(N/N=C/c1c[nH]c2ccccc12)c1ccc(Cl)cc1	3.32%	9.43%
Cl.NC1(C(=O)O)CC1c1cccc(Cl)c1 (stereo not given)	12.59%	12.02%
COc1cc(C2C(C#N)=C(N)Oc3ccc4ccccc4c32)ccc1O (stereo not given)	37.28%	-11.46%
COc1ccc(C2C(C#N)=C(N)Oc3c2ccc2ccccc32)cc1 (stereo not given)	21.39%	-6.99%
Cn1c(CNNC(=O)c2ccco2)cc2ccccc21	1.86%	21.64%
C#CCN1CCc2nc3nc(N(C)C)c(C#N)cc3c(N)c2C1	32.37%	-3.45%
CC(C)NNC(=O)Cc1c[nH]c2ccccc12	11.42%	9.11%
Cc1ccc(S(=O)(=O)N[C@H]2CC[C@H](O)CC2)cc1	22.82%	-6.91%
C#CCNc1[nH]c2ccc(O)cc2c1C#N	30.3%	-3.92%
NNC(=O)C1(NC(=O)c2ccccc2)CC1c1cccc(O)c1 (stereo not given)	12.61%	5.57%
NNC(=O)c1c[nH]c2ccc(OCc3ccccc3)cc12	2.88%	0.02%
C/C(Cc1ccccc1)=N/NC(=O)c1c[nH]c2ccc(O)cc12	7.12%	8.13%
N#Cc1c(NC2CCC(Cc3ccccc3)CC2)nc(NC2CCN(Cc3ccccc3)CC2)c(C#N)c1-c1ccccc1 (stereo not given)	4.21%	-8.77%
CCOc1nc(N)c(C#N)c(-c2ccccc2)c1C#N	44.16%	-9.76%
Cn1cc(/C=C2\NC(=S)NC2=O)c2ccccc21	2.93%	3.35%
CCOC(=O)c1c[nH]c2ccc(OCc3ccccc3)cc12	5.22%	6.31%

SMILES	Inhibition [1]	Inhibition [2]
N#Cc1cc(C#N)c(N2CCCC2)nc1N1CCCC1	17.61%	8.77%
COc1cccc(C2c3c(nc4c(c3N)CCCC4)Oc3ccc4ccccc4c32)c1 (stereo not given)	4.84%	-1.02%
N#CC1=C(N)Oc2c(ccc3ccccc23)C1c1ccccc1 (stereo not given)	23.38%	-4.89%
Cc1cnc2ccc(Cl)cn12	9.7%	8.76%
CCOC(=O)C1=C(C)OC(N)=C(C#N)C1c1cccnc1 (stereo not given)	-6.34%	-11.43%
N#CC1(Br)C(=N)Oc2ccc3ccccc3c2C1c1cccc([N+](=O)[O-])c1 (stereo not given)	22.75%	-22.9%
O=C1SC(SCc2ccccc2)=NC1=Cc1cccc(OCc2ccccc2)c1	-1.09%	7.89%
Cc1ccc(C2C(C#N)=C(N)Oc3c2ccc2ccccc32)cc1 (stereo not given)	-4.2%	-2.25%
O=C(Cc1cccc2ccccc12)N/N=C/c1c[nH]c2ccccc12	12.36%	15.45%
CC1Cc2c(nc3c(c2N)CCCC3)NC1=O (stereo not given)	29.78%	-3.82%
Cc1ccc(C(O)SNNc2ncnc3c2cnn3-c2ccccc2)cc1 (stereo not given)	13.51%	11.76%
N#Cc1c(Cl)nc(Sc2ccccc2)c(C#N)c1-c1ccccc1	3.48%	-17.27%
COc1ccc2c(c1)cc(CN(C)C)n2C	-0.93%	-1.4%
COc1ccc(C2c3c(ccc4ccccc34)OC(=NBr)C2(Br)C#N)cc1 (stereo not given)	37.33%	-19.75%
C#CCN(C)c1ncc(C#N)c(N)n1	39.34%	-4.49%
COc1ccc2c(c1)cc(/C=C/[N+](=O)[O-])n2C	10.15%	1.2%
N#CC1=C(N)Oc2c(ccc3ccccc23)C1c1ccc(Cl)c(Cl)c1 (stereo not given)	0.79%	0.95%
